# Screening results from PubChem.
# TROY signal inh – blocks TROY-dependent signaling in reporter cells; actives 0.98% (n = 360,000); Q293 LMP1-TROYcd NF-kB luciferase reporter, 4 h; AID 1347056; inhibition, % at 10 µM;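 active means compounds whose plate-normalised and pattern-corrected inhibition of the luciferase reporter signal at the single screening dose is 50% or more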
# Peg3 prom inh – Peg3 promoter activity inhibition; HeLa PEG-Prom luciferase reporter, luminescence, overnight; inhibition, % at 20 µM; actives 1.7% (n = 360,000);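 active means inhibition of at least 50% at 20 µM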
# TRPM1 prom inh – reduces MITF-dependent TRPM1 promoter luciferase signal; SK-MEL-5 TRPM1 promoter luciferase, 24 h; inhibition, % at 12.5 µM; actives 0.83% (n = 330,000);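 active means mean inhibition across replicates of 60% or more, whatever share of single replicates reaches that level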
# HIF-2a inh – inhibitors of HIF-2a | 786-0 RCC cells HIF-2a reporter, luciferase luminescence, overnight | inhibition, % at 18.8 µM | actives 0.72% (n = 360,000);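 active means inhibition of the luminescence signal of 40% or more relative to plate controls, in a single-dose primary screen at 18.75 µM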
# TWEAK Fn14 block – TWEAK-Fn14 signaling inhibition | TWEAK-stimulated Fn14 reporter cells, luciferase luminescence, 8 h | inhibition, % at 10 µM | AID 1159606 | actives 2% (n = 360,000); in the data active means inhibition above about 50%
# LMP1 NFkB inh – reduces LMP1-driven NF-kappaB luciferase signal. LMP1-induced NF-kappaB luciferase reporter cells, luminescence. inhibition, % at 12.5 µM. actives 0.69% (n = 350,000). AID 504558; in the data active means inhibition above about 41%;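 further: 0% = neutral control wells and 100% = reference inhibitor control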
# Numbers without * were called inactive; nt = no result shown. The list is not random: actives were taken first. Their share in the collection is about 4%.
SMILES,TROY signal inh,Peg3 prom inh,TRPM1 prom inh,HIF-2a inh,TWEAK Fn14 block,LMP1 NFkB inh
CC1CCc2sc(C(=O)NN)cc2C1 (stereo not drawn),29.7,-9.8,0.7,3.6,3.3,-0.7
CCOC(=O)c1c(C)[nH]c(C(=O)N(C)CC(=O)Nc2ccc(OC)cc2)c1C,0.5,20.7,3.9,8.7,6.0,-20.8
CC1=C(C(=O)N(C(C)C)C(C)C)CC(CC(=O)NC2CC2)C(=O)N1CCCN1CCCC1=O (stereo not drawn),75.1*,7.7,nt,2.1,10.8,nt
CCCCCn1c(NC(=O)c2ccco2)c(S(=O)(=O)c2ccc(C)cc2)c2nc3ccccc3nc21,64.8*,23.1,-0.6,-9.4,66.8*,9.2
O=C(O)C1CCCN1C(=O)NC1CCCCC1 (stereo not drawn),-2.3,3.5,37.3,10.1,8.9,2.3
Cc1ccc2nc(-c3ccc(SCC(=O)O)nc3)[nH]c2c1,6.5,23.1,8.2,-18.2,28.1,12.4
CCN1CCC(O)(C(C(=O)OC)c2ccccc2)CC1 (stereo not drawn),-1.9,-11.7,-9.6,10.1,7.4,-3.5
CC(C)(C)N(Cc1ccccc1)C(=O)CN1C(=O)c2ccccc2S1(=O)=O,-18.4,4.9,0.4,10.4,1.7,-4.6
CCCCn1c(NS(=O)(=O)c2ccccc2)c(S(=O)(=O)c2ccc(C)cc2)c2nc3ccccc3nc21,69.7*,25.7,10.8,11.5,31.5,7.4
O=C(O)c1cccc(Nc2ccnc(Nc3cccc(C(=O)O)c3)n2)c1,-75.1,-34.6,33.6,32.4,-11.6,57.8*
O=C1CCC(c2ccccc2)c2ccccc21 (stereo not drawn),10.1,10.9,nt,10.8,-13.8,nt
Cc1ccc(C(=O)NCCCNC(=O)c2ccco2)cc1C,-4.3,1.8,-0.2,3.5,-2.1,-9.5
CN(CCNC(=O)c1c[nH]c2c1ccc1ccccc12)CCNC(=O)c1c[nH]c2c1ccc1ccccc12,-39.7,97.2*,-32.4,-160.2,-31.4,-3.9
Cn1c(=O)oc2cc(S(=O)(=O)Nc3ccc4c(c3)OCCO4)ccc21,5.1,26.7,6.1,17.8,65.5*,12.3
CCOc1ccc(N(C(C)C(=O)NC2CCCCCC2)S(C)(=O)=O)cc1 (stereo not drawn),-20.4,11.1,3.8,4.3,90.5*,-0.8
CCCCOc1ccc(NC(=O)Nc2nnc(C)s2)cc1,5.7,-20.9,1.0,-2.0,-17.2,-5.3
C=CCn1c(SCc2ccc3nonc3c2)nnc1-c1cccs1,-11.3,0.1,6.1,23.9,-10.0,70.9*
CC(=O)NC(c1ccc(C)cc1)c1cc([N+](=O)[O-])c2cccnc2c1O (stereo not drawn),11.7,53.5*,-5.8,23.8,5.0,25.9
CCN(CC)CCC(=O)Nc1cccc2c1C(=O)c1ccccc1C2=O,-102.9,106.9*,70.9*,34.1,-26.0,-38.3
CCOc1cc(/C=C/C(=O)c2ccc3c(c2)OCCO3)ccc1OCC(=O)N(C)C,-0.7,63.2*,nt,32.0,42.2,28.3
COC(=O)c1ccc(Cl)c(NC(=O)CN(c2ccccc2)S(=O)(=O)c2ccc(OC)cc2)c1,8.3,28.9,22.6,21.1,60.4*,-0.1
Cc1cc(NC2CCCCC2)nc(NCc2ccccc2)n1,39.8,65.5*,7.5,5.3,16.8,13.1
O=C(NC(=S)Nc1ccccc1N1CCN(C(=O)c2ccccc2)CC1)c1ccccc1F,35.3,-33.4,-4.8,5.5,11.2,-0.5
Cc1cc(C)cc(NC(=O)NCC2CCN(Cc3cc(C)ccc3C)CC2)c1,-12.0,84.3*,3.8,21.8,10.6,6.3
COc1ccc(OCC(=O)Nn2c(-c3ccc(C)cc3)nc3ccccc3c2=O)cc1,71.6*,1.6,-5.6,-0.5,71.9*,8.9
CCc1ccc(C(=O)NC(CCSC)C(=O)OC)cc1 (stereo not drawn),-17.5,-13.1,3.6,-14.0,0.5,3.8
CCc1cccc(OCC(=O)Nc2ccccc2N2CCCC2)c1,0.8,22.2,5.1,4.7,5.2,-22.4
COc1ccc(NC(=O)C2(C)CCN2Cc2ccccc2Cl)cc1OC (stereo not drawn),24.2,-2.2,nt,-8.4,-8.2,nt
